Test results published in PubChem BioAssay AID1159580 (chemical genetic matrix, 2015).
Values joined by “and” are separate entries in the source; they are usually repeats but may differ in a detail not shown here. Equal values may be shown once. About 2,000 (36%) of roughly 5,500 compounds were called active. Inconclusive results (about 18%) are left out. Cut-off read from the data, not from the text of the source: active = normalized growth mostly below about 0.91 (no sharp cut-off); inconclusive = no clear call, values can overlap the other calls; inactive = mostly above about 0.92. This is one part of the list.

Experiment: chemical genetic growth profiling, strain panel (AID 1159580);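 note: tested at 20 µM; growth read once vehicle control cultures reached saturation at 30 °C; 1 = growth at the plate median or of vehicle wells; lower values mean less growth of the strain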
Details: growth OD

Measured: normalized growth

COc1cc(-c2coc3cc(OCc4ccccc4)c(OC)c(O)c3c2=O)cc(O)c1OC
0.808 (active) and 1.01 (inactive): S. cerevisiae deletion strains, locus YHR030C, strain SLT2, stronger effect = lower value
inactive: S. cerevisiae deletion strains, locus YBR021W, strain FUR4, stronger effect = lower value 0.908 | S. cerevisiae deletion strains, locus YBR229C, strain ROT2, stronger effect = lower value 0.985 | S. cerevisiae deletion strains, locus YCL029C, strain bik1, stronger effect = lower value 0.962 | S. cerevisiae deletion strains, locus YDL101C, strain DUN1, stronger effect = lower value 0.918 | S. cerevisiae deletion strains, locus YDL185W, strain tfp1, stronger effect = lower value 0.968 | S. cerevisiae deletion strains, locus YDR101C, strain arx1, stronger effect = lower value 0.958 | S. cerevisiae deletion strains, locus YDR150W, strain NUM1, stronger effect = lower value 0.911 | S. cerevisiae deletion strains, locus YDR388W, stronger effect = lower value 0.954 | S. cerevisiae deletion strains, locus YER110C, stronger effect = lower value 1 | S. cerevisiae deletion strains, locus YER155C, strain BEM2, stronger effect = lower value 0.946 | S. cerevisiae deletion strains, locus YGL078C, strain dbp3, stronger effect = lower value 0.937 | S. cerevisiae deletion strains, locus YGR252W, strain gcn5, stronger effect = lower value 0.81 | S. cerevisiae deletion strains, locus YHR079C, strain IRE1 (second series), stronger effect = lower value 0.967 | S. cerevisiae deletion strains, locus YHR079C, strain IRE1, stronger effect = lower value 1.01 | S. cerevisiae deletion strains, locus YHR094C, strain hxt1, stronger effect = lower value 1 | S. cerevisiae deletion strains, locus YIL073C, strain SPO22, stronger effect = lower value 0.685 | S. cerevisiae deletion strains, locus YIL125W, strain kgd1, stronger effect = lower value 1 | S. cerevisiae deletion strains, locus YIR030C, strain dcg1, stronger effect = lower value 0.979 | S. cerevisiae deletion strains, locus YJL134W, strain LCB3, stronger effect = lower value 0.981 | S. cerevisiae deletion strains, locus YJL168C, strain set2, stronger effect = lower value 0.993 | S. cerevisiae deletion strains, locus YJR066W, strain TOR1, stronger effect = lower value 0.95 | S. cerevisiae deletion strains, locus YKL009W, strain mrt4, stronger effect = lower value 0.922 | S. cerevisiae deletion strains, locus YKL068W, stronger effect = lower value 1.02 | S. cerevisiae deletion strains, locus YKL085W, strain MDH1 (second series), stronger effect = lower value 0.996 | S. cerevisiae deletion strains, locus YKL085W, strain MDH1, stronger effect = lower value 0.996 | S. cerevisiae deletion strains, locus YLR039C, strain RIC1, stronger effect = lower value 0.86 | S. cerevisiae deletion strains, locus YLR102C, strain apc9, stronger effect = lower value 0.998 | S. cerevisiae deletion strains, locus YLR113W, strain HOG1, stronger effect = lower value 1.02 | S. cerevisiae deletion strains, locus YLR262C, strain YPT6, stronger effect = lower value 0.857 | S. cerevisiae deletion strains, locus YLR268W, strain sec22, stronger effect = lower value 0.903 | S. cerevisiae deletion strains, locus YML032C, strain rad52, stronger effect = lower value 0.956 | S. cerevisiae deletion strains, locus YML124C, strain tub3, stronger effect = lower value 0.964 | S. cerevisiae deletion strains, locus YMR078C, strain ctf18, stronger effect = lower value 1.01 | S. cerevisiae deletion strains, locus YMR263W, strain SAP30, stronger effect = lower value 0.893 | S. cerevisiae deletion strains, locus YMR307W, strain GAS1, stronger effect = lower value 0.736 | S. cerevisiae deletion strains, locus YNL183C, strain NPR1, stronger effect = lower value 0.972 | S. cerevisiae deletion strains, locus YNL250W, strain rad50, stronger effect = lower value 0.945 | S. cerevisiae deletion strains, locus YNL271C, strain bni1, stronger effect = lower value 0.979 | S. cerevisiae deletion strains, locus YNL298W, strain CLA4, stronger effect = lower value 0.989 | S. cerevisiae deletion strains, locus YNR052C, strain pop2, stronger effect = lower value 0.951 | S. cerevisiae deletion strains, locus YOL012C, strain htz1 0.39 | S. cerevisiae deletion strains, locus YOL147C, strain pex11, stronger effect = lower value 0.955 | S. cerevisiae deletion strains, locus YOR136W, strain idh2, stronger effect = lower value 0.97 | S. cerevisiae deletion strains, locus YOR144C, strain elg1, stronger effect = lower value 0.988 | S. cerevisiae deletion strains, locus YOR184W, strain ser1, stronger effect = lower value 0.896 | S. cerevisiae deletion strains, locus YOR231W, strain MKK1, stronger effect = lower value 1.02 | S. cerevisiae deletion strains, locus YOR316C, strain cot1, stronger effect = lower value 0.996 | S. cerevisiae deletion strains, locus YPL241C, strain CIN2, stronger effect = lower value 0.974 | S. cerevisiae deletion strains, locus YPL256C, strain CLN2, stronger effect = lower value 1 | S. cerevisiae deletion strains, locus YPR119W, strain clb2, stronger effect = lower value 1 | S. cerevisiae deletion strains, locus YPR141C, strain kar3, stronger effect = lower value 1.01
0.778 (active) and 1.02 (inactive): S. cerevisiae deletion strains, locus YJL095W, strain BCK1, stronger effect = lower value
active: S. cerevisiae deletion strains, locus YAL013W, strain DEP1, stronger effect = lower value 0.788 | S. cerevisiae deletion strains, locus YDL035C, strain GPR1, stronger effect = lower value 0.757 | S. cerevisiae deletion strains, locus YDL074C, strain BRE1, stronger effect = lower value 0.764 | S. cerevisiae deletion strains, locus YDL192W, strain arf1, stronger effect = lower value 0.864 | S. cerevisiae deletion strains, locus YDR162C, strain NBP2, stronger effect = lower value 0.714 | S. cerevisiae deletion strains, locus YDR318W, strain mcm21, stronger effect = lower value 0.877 | S. cerevisiae deletion strains, locus YDR502C, strain sam2, stronger effect = lower value 0.901 | S. cerevisiae deletion strains, locus YEL061C, strain CIN8, stronger effect = lower value 0.821 | S. cerevisiae deletion strains, locus YER167W, strain BCK2, stronger effect = lower value 0.879 | S. cerevisiae deletion strains, locus YGL086W, strain mad1, stronger effect = lower value 0.841 | S. cerevisiae deletion strains, locus YGL248W, strain PDE1, stronger effect = lower value 0.787 | S. cerevisiae deletion strains, locus YGR135W, strain pre9, stronger effect = lower value 0.836 | S. cerevisiae deletion strains, locus YHR129C, strain ARP1, stronger effect = lower value 0.783 | S. cerevisiae deletion strains, locus YHR200W, strain rpn10, stronger effect = lower value 0.883 | S. cerevisiae deletion strains, locus YIL066C, strain RNR3, stronger effect = lower value 0.733 | S. cerevisiae deletion strains, locus YJL187C, strain SWE1 (second series), stronger effect = lower value 0.837 | S. cerevisiae deletion strains, locus YJR043C, strain POL32, stronger effect = lower value 0.747 | S. cerevisiae deletion strains, locus YKR001C, strain vps1, stronger effect = lower value 0.88 | S. cerevisiae deletion strains, locus YLR058C, strain SHM2, stronger effect = lower value 0.863 | S. cerevisiae deletion strains, locus YLR330W, strain CHS5, stronger effect = lower value 0.827 | S. cerevisiae deletion strains, locus YLR342W, strain FKS1 (second series), stronger effect = lower value 0.785 | S. cerevisiae deletion strains, locus YLR371W, strain rom2, stronger effect = lower value 0.86 | S. cerevisiae deletion strains, locus YLR418C, strain cdc73, stronger effect = lower value 0.705 | S. cerevisiae deletion strains, locus YML016C, strain PPZ1, stronger effect = lower value 0.846 | S. cerevisiae deletion strains, locus YMR223W, strain ubp8, stronger effect = lower value 0.877 | S. cerevisiae deletion strains, locus YNL067W, strain RPL9B, stronger effect = lower value 0.829 | S. cerevisiae deletion strains, locus YNL153C, strain GIM3, stronger effect = lower value 0.843 | S. cerevisiae deletion strains, locus YNL233W, strain BNI4, stronger effect = lower value 0.796 | S. cerevisiae deletion strains, locus YNL307C, strain MCK1, stronger effect = lower value 0.844 | S. cerevisiae deletion strains, locus YNL322C, strain KRE1, stronger effect = lower value 0.823 | S. cerevisiae deletion strains, locus YOL006C, strain TOP1, stronger effect = lower value 0.449 | S. cerevisiae deletion strains, locus YOR061W, strain CKA2, stronger effect = lower value 0.848 | S. cerevisiae deletion strains, locus YOR069W, strain VPS5, stronger effect = lower value 0.834 | S. cerevisiae deletion strains, locus YPR163C, strain tif3, stronger effect = lower value 0.837 | S. cerevisiae deletion strains, locus YPR167C, strain met16, stronger effect = lower value 0.871 | S. cerevisiae deletion strains, strain wtn01, stronger effect = lower value 0.849 | S. cerevisiae strains, strain wild type, stronger effect = lower value 0.663
